MITF primary = MITF inhibitors, primary screen, biochemical, AlphaScreen, human; AID 1259374, 2018; AlphaScreen MITF homodimerization, bead proximity signal; inhibition, % at 2.6 µM; 650,000 tested, 0.91% active; in the data active = inhibition above about 50%;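 note: 0% = vehicle wells with protein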
GPR151 activ = activators of human GPR151, primary screen, cell-based, PathHunter beta-arrestin, luminescence. G-protein coupled receptor 151 (Homo sapiens), Q8TDV0. AID 1508602, 2020. activation, % at 11.2 µM. 650,000 tested, 1% active. PathHunter beta-arrestin GPR151 cells; in the data active = activation above about 4.9%;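 note: 0% = median of compound wells and 100% = cells with positive control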
FBW7 activator = FBW7 E3 ligase activators, primary screen, biochemical, AlphaScreen, human; AlphaScreen FBW7–phospho-cyclin E peptide binding, activator screen; normalized activity (activation), % at 26.1 µM; 650,000 tested, 0.13% active; in the data active = normalized activity above about 1.9%;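 note: purified mutant Fbw7 with reduced substrate affinity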
Target sequence (Q969H0 whole entry, looked up): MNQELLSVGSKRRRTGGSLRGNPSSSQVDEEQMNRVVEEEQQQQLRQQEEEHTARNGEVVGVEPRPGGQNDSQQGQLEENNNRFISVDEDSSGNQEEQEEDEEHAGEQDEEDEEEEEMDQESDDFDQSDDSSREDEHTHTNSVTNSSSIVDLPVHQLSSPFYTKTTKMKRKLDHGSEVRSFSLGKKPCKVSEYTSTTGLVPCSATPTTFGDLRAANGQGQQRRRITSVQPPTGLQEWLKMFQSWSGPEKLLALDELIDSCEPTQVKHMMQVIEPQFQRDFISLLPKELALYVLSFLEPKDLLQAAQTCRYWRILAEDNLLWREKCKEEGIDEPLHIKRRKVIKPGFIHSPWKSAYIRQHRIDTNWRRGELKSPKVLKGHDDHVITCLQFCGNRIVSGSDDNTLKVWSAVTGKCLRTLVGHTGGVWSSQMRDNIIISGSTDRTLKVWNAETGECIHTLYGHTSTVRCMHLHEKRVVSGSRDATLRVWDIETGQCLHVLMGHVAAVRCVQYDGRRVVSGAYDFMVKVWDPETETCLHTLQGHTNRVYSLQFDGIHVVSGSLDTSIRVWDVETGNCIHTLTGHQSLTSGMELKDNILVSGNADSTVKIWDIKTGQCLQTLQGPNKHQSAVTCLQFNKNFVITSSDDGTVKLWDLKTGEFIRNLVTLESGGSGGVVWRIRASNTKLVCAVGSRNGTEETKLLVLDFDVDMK
TEAD-YAP inh = TEAD-YAP interaction inhibition, primary screen, TEAD-YAP interaction inhibitor project, luminescence, HEK-TIYL cells. TEAD-Gal4/YAP UAS-luciferase luminescence. inhibition, % at 9.12 µM. 640,000 tested, 1.4% active. AID 1259422, 2018; in the data active = inhibition above about 32%;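 note: 0% = median of test compound wells and 100% = reference inhibitor wells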
Active calls of the source: *. Sampled rows, rich in hits. Any-hit rate of the full collection: about 3.5%.

Results for O=C(O)c1ccc(N/N=C/c2c[nH]c3ccccc23)cc1 ?
MITF primary: -2; GPR151 activ: -6; FBW7 activator: 0; TEAD-YAP inh: 85*

What do the screens show for `O=C1/C(=C/c2ccccc2)SC(=S)N1N1C(=O)c2ccccc2C1=O`?
MITF primary: -9; GPR151 activ: -1; FBW7 activator: 0; TEAD-YAP inh: 1

Results for COc1ccc(CCNC(=O)c2ccc3nc(Nc4ccc5ncccc5c4)sc3c2)cc1 ?
MITF primary: 2; GPR151 activ: 0; FBW7 activator: 0; TEAD-YAP inh: 32*

Results for Cc1ccc(/C=C/C(=O)Nc2nccs2)cc1 ?
MITF primary: 18; GPR151 activ: -7; FBW7 activator: 0; TEAD-YAP inh: 69*

How did COc1ccc(/C=C2/C(=O)OCc3cc(OC)c(OC)cc32)cc1 do in these assays?
MITF primary: 6; GPR151 activ: 1; FBW7 activator: 0; TEAD-YAP inh: 45*

What do the screens show for `CCN1CCCC1CNC(=O)C1=CCN(S(=O)(=O)c2ccc(F)cc2)CC1` (stereo not drawn)?
MITF primary: -5; GPR151 activ: -1; FBW7 activator: 0; TEAD-YAP inh: -5

How did O=C(N/N=C/c1ccc(O)cc1)c1n[nH]c2c1CCC2 do in these assays?
MITF primary: -13; GPR151 activ: -4; FBW7 activator: 0; TEAD-YAP inh: 59*

Results for Cc1cc(/C=C2/NC(=O)N(c3cccc(Cl)c3)C2=O)c(C)n1C ?
MITF primary: 1; GPR151 activ: -1; FBW7 activator: 0; TEAD-YAP inh: 55*

Results for OCCCNc1ccc2ncc(-c3ccc4c(c3)OCO4)n2n1 ?
MITF primary: -10; GPR151 activ: 1; FBW7 activator: 0; TEAD-YAP inh: 61*

How did COc1ccc2c(c1)C(C)CC(C)(C)N2C(=O)CCl (stereo not drawn) do in these assays?
MITF primary: 0; GPR151 activ: 0; FBW7 activator: 0; TEAD-YAP inh: 41*

Results for O=C(CNc1ccccc1)N/N=C/c1cc([N+](=O)[O-])ccc1O ?
MITF primary: 54*; GPR151 activ: 5; FBW7 activator: 0; TEAD-YAP inh: 23

What do the screens show for `CC(C)OCCNC(=O)c1cc(COc2ccc3ncccc3c2)on1`?
MITF primary: -10; GPR151 activ: 1; FBW7 activator: 0; TEAD-YAP inh: 22

What do the screens show for `COc1ccccc1-n1cnc(N)c1C(=O)c1ccccc1`?
MITF primary: -2; GPR151 activ: 1; FBW7 activator: 0; TEAD-YAP inh: 53*

What do the screens show for `c1ccc2[nH]c(CNc3nc(N4CCOCC4)nc4c3ncn4-c3ccsc3)nc2c1`?
MITF primary: 18; GPR151 activ: -1; FBW7 activator: 0; TEAD-YAP inh: 88*

What do the screens show for `COc1ccc(-c2noc(=O)n2Cc2ccccn2)cc1`?
MITF primary: 8; GPR151 activ: 1; FBW7 activator: 0; TEAD-YAP inh: 1

What do the screens show for `COc1ccc(CC(=O)NCc2ccc(C)cc2)cc1`?
MITF primary: -1; GPR151 activ: 1; FBW7 activator: 0; TEAD-YAP inh: 31

How did Cn1cnnc1SCc1ccccc1Cl do in these assays?
MITF primary: 0; GPR151 activ: 1; FBW7 activator: 0; TEAD-YAP inh: 12

Results for COCCn1c(C)cc2c(c1=O)C(c1ccc(Cl)cc1)C(C(=O)OC)=C(N)O2 (stereo not drawn) ?
MITF primary: -3; GPR151 activ: 0; FBW7 activator: 0; TEAD-YAP inh: 8

Results for CC1CCN(C2=NC(=O)/C(=C\c3ccccc3Cl)S2)CC1 ?
MITF primary: 9; GPR151 activ: 1; FBW7 activator: 0; TEAD-YAP inh: -32

What do the screens show for `Cn1cc(CN2CCN(Cc3nccn3C)CC2)c(-c2ccc3c(c2)OCCO3)n1`?
MITF primary: 2; GPR151 activ: 4; FBW7 activator: 0; TEAD-YAP inh: 0

How did c1cc2c(cc1-c1cnc3ccc(NC4CCOCC4)nn13)OCO2 do in these assays?
MITF primary: -28; GPR151 activ: 0; FBW7 activator: 0; TEAD-YAP inh: 54*

What do the screens show for `Cc1ccc2[nH]c3c(=O)n(CCN4CCN(Cc5ccccc5)CC4)cnc3c2c1`?
MITF primary: 13; GPR151 activ: 0; FBW7 activator: 0; TEAD-YAP inh: 9

Results for CN(C)c1ccc(C2N=C(c3ccccc3)NO2)cc1 (stereo not drawn) ?
MITF primary: 8; GPR151 activ: -4; FBW7 activator: 0; TEAD-YAP inh: 35*

What do the screens show for `Cc1ccc(OCc2cc(C(=O)N(C)CCC3CCOCC3)no2)cn1`?
MITF primary: -1; GPR151 activ: 4; FBW7 activator: 0; TEAD-YAP inh: 39*

How did CC(Oc1ccccc1)C(=O)Nc1ccc(OCC(=O)O)cc1 (stereo not drawn) do in these assays?
MITF primary: -4; GPR151 activ: 1; FBW7 activator: 0; TEAD-YAP inh: 0

Results for COc1ccc(/C=C(/NC(=O)c2ccccc2)C(=O)N/N=C/c2ccccc2O)c(OC)c1 ?
MITF primary: 16; GPR151 activ: 1; FBW7 activator: 0; TEAD-YAP inh: -6

How did C/C(=N\NC(=O)c1cc(-c2cccnc2)nc2ccccc12)c1ccccc1O do in these assays?
MITF primary: 6; GPR151 activ: 2; FBW7 activator: 0; TEAD-YAP inh: 41*

How did Cc1ccccc1N=c1scc(-c2ccc3c(c2)NC(=O)CO3)n1Cc1ccco1 do in these assays?
MITF primary: 0; GPR151 activ: 0; FBW7 activator: 0; TEAD-YAP inh: 48*

Results for CCOc1ccccc1N1CCN(Cc2cccc(OC)c2OC)CC1 ?
MITF primary: 23; GPR151 activ: 1; FBW7 activator: 0; TEAD-YAP inh: 8

What do the screens show for `Cc1cc2nn(-c3ccccc3)nc2cc1NC(=O)C(C)C`?
MITF primary: 19; GPR151 activ: -1; FBW7 activator: 0; TEAD-YAP inh: 19

What do the screens show for `COc1cccc(CCc2nc3c(OC)cc(-c4cn[nH]c4)cc3c(=O)[nH]2)c1`?
MITF primary: 16; GPR151 activ: -1; FBW7 activator: 1; TEAD-YAP inh: 36*

Results for N#Cc1ccc(-c2cnc3ccc(NCCc4ccccn4)nn23)cc1 ?
MITF primary: 13; GPR151 activ: -1; FBW7 activator: 2; TEAD-YAP inh: 63*

Results for O=C(Cc1ccc2c(c1)OCO2)Nc1cc(Nc2ccccc2-c2ncn[nH]2)c(C(F)(F)F)cn1 ?
MITF primary: 12; GPR151 activ: -2; FBW7 activator: 1; TEAD-YAP inh: 60*

Results for COc1ccccc1CNS(=O)(=O)c1ccc(Oc2ccc(S(=O)(=O)NCc3ccccc3OC)cc2)cc1 ?
MITF primary: 0; GPR151 activ: 0; FBW7 activator: 0; TEAD-YAP inh: 43*

Screening results from PubChem.
